Laboratory results as given in PubChem BioAssay AID720582 (The Scripps Research Institute Molecular Screening Center, 2013).
Values joined by “and” are separate entries in the source; they are usually repeats but may differ in a detail not shown here. Equal values may be shown once. Screen size: about 370,000 compounds; about 2,300 (0.62%) were called active.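 How the source made its calls: active means inhibition above a per-campaign cutoff equal to the mean of compounds falling between control-based bounds plus 3 SD (cut at about 20% in these data); inactive means the rest.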 What follows is part of a selection rich in actives, with near analogues and random picks from the rest. Some structures have more than one record in an assay (separate samples or runs), and their calls can disagree.

Molecular target: Disintegrin and metalloproteinase domain-containing protein 10 (Homo sapiens) (UniProt O14672)
Experiment: human ADAM10 inhibitors, primary screen, biochemical, QFRET, HTS (AID 720582);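 further: 0% = DMSO wells while the 100% control is not disclosed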
Conditions: recombinant ADAM10, EDANS/DABCYL FRET peptide cleavage, 3 h; at 7 µM; stronger effect = higher value

Disintegrin and metalloproteinase domain-containing protein 10 (Homo sapiens), sequence (O14672 214-748 limits assumed): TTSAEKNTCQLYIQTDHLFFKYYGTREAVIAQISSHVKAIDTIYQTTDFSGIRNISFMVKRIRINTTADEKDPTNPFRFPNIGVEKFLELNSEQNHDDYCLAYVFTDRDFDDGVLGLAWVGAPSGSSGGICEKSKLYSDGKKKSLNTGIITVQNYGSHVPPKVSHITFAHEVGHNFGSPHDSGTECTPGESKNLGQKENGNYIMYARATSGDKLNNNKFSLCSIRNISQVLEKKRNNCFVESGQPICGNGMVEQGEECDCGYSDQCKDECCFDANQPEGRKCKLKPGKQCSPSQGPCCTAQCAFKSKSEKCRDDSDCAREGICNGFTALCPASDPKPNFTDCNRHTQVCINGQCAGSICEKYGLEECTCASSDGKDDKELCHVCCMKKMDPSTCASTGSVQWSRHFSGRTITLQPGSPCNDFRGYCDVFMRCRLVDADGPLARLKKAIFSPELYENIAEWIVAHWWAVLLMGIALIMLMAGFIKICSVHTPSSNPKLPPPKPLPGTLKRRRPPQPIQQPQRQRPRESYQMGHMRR

inhibition, inactive:
COc1ccc(N2C(=O)C(CC(=O)Nc3ccccc3)N(Cc3ccc(OC)c(OC)c3)C2=O)cc1 (stereo unspecified) 0.53%, CCCCNC(=O)C[C@@H]1C(=O)N(CCc2ccc(Cl)cc2)C2=CCCC[C@]21C(=O)OCC 1.59%, COc1cccc(CC2(CO)CCCN(Cc3nc(-c4cccs4)oc3C)C2)c1 (stereo unspecified) 0.04%, COC(=O)[C@]12C[C@H](CC(=O)NCc3ccccc3)C(=O)N(CCC3=CCCCC3)C1=C[C@H](C(C)C)O[C@@H]2C1CC1 15.1%, Cc1ccc(OCc2nc(C#N)c(N3CCCC3)o2)cc1 -0.05%, COc1ccc(CN2C(=O)N3Cc4cc(OC)ccc4C3CS2(=O)=O)cc1 (stereo unspecified) 2.06%, Cc1sc2nc(SCC(=O)c3ccc(O)c(O)c3)n(Cc3ccco3)c(=O)c2c1C 15.9%, C[C@H](C(=O)N(C)c1ccccc1)[C@@H](O)c1ccc2ccccc2c1 -0.77%, C=CCn1c(N)cc(=O)nc1SCC(=O)Nc1cccc2ccccc12 -27%, CCc1ccc2c(c1)NC(=O)C2(C)Cc1ccc(OC(F)(F)F)cc1 (stereo unspecified) 14.9%, Cc1ccc(NC(=O)COC(=O)CNC(=O)c2ccc(Cl)cc2Cl)cc1S(=O)(=O)N1CCOCC1 7.22%, CC(C)(C)NC(=O)C(c1cccnc1)N(C(=O)c1cnco1)c1ccc(C(C)(C)C)cc1 (stereo unspecified) -5.34%, COc1ccc(N2CCN(CCNS(=O)(=O)c3ccc([N+](=O)[O-])cc3)CC2)cc1 5.38%, CCCOc1ccc(Oc2c(Cl)cnn(Cc3cccc4ccccc34)c2=O)cc1 -13%, CCCCC(=O)NNC(=S)NC(=O)C(c1ccccc1)c1ccccc1 7.07%, COc1cccc(CSc2nnc(-c3cccnc3)n2Cc2ccccc2)c1 -11.6%, COc1ccc(-n2c(SCC(=O)Nc3ccc4cn[nH]c4c3)nnc2-c2cccnc2)cc1 3.52%, CCN1C(=O)C(CC(=O)Nc2cc(C)ccc2C)SC1=Nc1ccc(S(N)(=O)=O)cc1 (stereo unspecified) 3.57%, CCOC(=O)[C@]12CCCC=C1N(Cc1ccc(OC)cc1)C(=O)[C@@H]2CC(=O)N1CCOCC1 0.19%, C=CCOc1ccc(/C=N/n2cncn2)cc1OC -13.5%, C=CS(=O)(=O)N(Cc1nnn(Cc2ccccc2)c1Br)[C@H](C(=O)OC)C(C)C 5.21%, O=C1c2ccccc2C(=O)N1CCOc1ccc(F)cc1 0.68%, COCCCNC(=S)N1CCN(c2nc(-c3cccc(OC)c3)cs2)CC1 9.71%, Cc1ccc(CC2(C)C(=O)Nc3ccc(OC(F)(F)F)cc32)cc1 (stereo unspecified) 5.38%, Cc1ccc(C)c(NC(=O)c2ccc(OC(=O)c3ccco3)cc2)c1 0.79%, COC(=O)C[C@@H]1CC[C@@H]2[C@H](COc3ccc(NC(=O)c4cccc(F)c4)cc3C(=O)N2C)O1 9.14%, Nn1c(SCC(=O)Nc2cccc3ccccc23)nnc1-c1cc(-c2ccc(F)cc2)n[nH]1 -0.59%, Cc1ccc(C)c(NC(=O)CCS(=O)(=O)c2ccccc2)c1 -11.5%, O=C(OCC(O)C(O)COC(=O)c1ccccc1)c1ccccc1 (stereo unspecified) -1.65%, CCCOc1ccc(F)cc1-c1cc(C(=O)NCc2ccc(F)cc2)[nH]n1 15.3%, O=C(Nc1cc(Cl)cc(Cl)c1)OCCN1CCCC12CCC(c1ccccc1)CC2 (stereo unspecified) 4.69%, CCN(C(=O)[C@@H](C1CC1)[C@@H](O)c1ccc2ccccc2c1)c1ccccc1 7.43%, C=CCN1C(=O)[C@@H](CC(=O)NCCCOCCCC)[C@]2(C(=O)OCC)CCCCC/C=C/12 -1.99%, CCS(=O)(=O)Nc1ccc(C2=NN(S(=O)(=O)c3ccc(F)cc3)C(c3ccco3)C2)cc1 (stereo unspecified) 4.53%, O=C(CCS(=O)(=O)c1ccccc1)Nc1ccc(Cl)c(Cl)c1 -2.68%, CCOc1ccc(-n2c(SCC(=O)Nc3cc(C)c(NC(=O)c4ccccc4)cc3OC)nnc2-c2cccs2)cc1 17.4%, N#Cc1cccc(NC(=O)C2CCCN(C(=O)c3ccc(Cl)cc3)C2)c1 (stereo unspecified) -3.16%, NC(c1csc(NC(=O)Nc2ccccc2Oc2ccccc2)n1)c1ccccc1Cl (stereo unspecified) -3.13%, COc1cccc(N2CCN(CC(=O)N(C)Cc3ccc(F)cc3)CC2)c1 -2.14%, CCCn1nnnc1NCc1ccc(OC)cc1 0.98%, O=C(NCCCc1ccccc1)[C@H](Cc1ccccc1)NC1(C(=O)NCCc2c[nH]c3ccccc23)CCC1 10.8%

inhibition, active:
C=CCC[C@@H](Cc1ccc(F)cc1)C(=O)OC[C@H](Cc1c[nH]c2ccccc12)NC(=O)[C@@H](CC=C)CC(=O)N(CCO)Cc1ccccc1 41.8%, O=C(NC(Cc1c[nH]c2ccccc12)C(=O)N/N=C/c1ccc(Br)cc1)c1cccs1 (stereo unspecified) 28.1%, Cc1ccccc1-n1c(SCC(=O)Nc2cccc3ccccc23)nc(O)cc1=O 27%, CC(C)Oc1cc(F)ccc1-c1cc(C(=O)Nc2cccc(Cl)c2)[nH]n1 22.1%, O=C(Oc1cccc(N2C(=O)C3C4c5ccccc5C(c5ccccc54)C3C2=O)c1)c1ccco1 (stereo unspecified) 20.3%, Oc1c(Cl)cc(Cl)c(Cl)c1Cc1c(O)c(Cl)cc(Cl)c1Cl 36.2%, Cc1[nH]c2ccccc2c1C(=O)COC(=O)c1c(-c2ccccc2)noc1C 24.7%, N/C(Cc1ccc([N+](=O)[O-])cc1)=N\OC(=O)COc1ccc2ccccc2c1 29.3%, O=C(CSCc1ccc(Br)cc1)Nc1ccc(S(=O)(=O)N2CCCCCC2)cc1 24.1%

inhibition, 23.9% (active) and 6.83% (inactive):
CCOc1ccc(N2C(=O)CC(N(CCc3ccc(OC)c(OC)c3)C(=S)Nc3ccccc3)C2=O)cc1 (stereo unspecified)
